Screening data deposited in PubChem BioAssay by Sanford-Burnham Center for Chemical Genomics.
Hits are enriched below; roughly 31% of the tested compounds scored in any of these assays.
CYP2C19 inh: blockers of cytochrome P450 2C19 activity – biochemical, luminescence, ADME assay, primary screen; CYP2C19 Supersomes, luciferin-H EGE luminescence, 30 min; hit rate 21% among 96,000; AID 778, 2007; inhibition, % at 5 µM;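 active means CYP2C19 inhibition above a set limit at 5 µM in the primary screen, cut at about 50% in these data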
CYP2C9 inhib: blockers of cytochrome P450 2C9 activity – biochemical, luminescence, ADME assay, primary screen | P11712 | CYP2C9 Supersomes, luciferin-H conversion | inhibition, % at 5 µM | hit rate 20% among 96,000;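 active means blocking of liver enzyme CYP2C9 beyond about 50% at 5 µM, limit read from the data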
CYP2C19 act: human CYP2C19 activators, primary screen, biochemical, luminescence. recombinant CYP2C19, luciferin-H EGE luminescence; stronger effect = higher value; 0 = fully inhibited enzyme, 1 = untreated enzyme. activation factor at 5 µM. 96,000 tested, under 10 active;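 active means activation factor of at least 2 at 5 µM in the primary screen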
CYP2C9 act: human CYP2C9 activators, primary screen, biochemical, luminescence; Cytochrome P450 2C9 (Homo sapiens), P11712; recombinant CYP2C9, luciferin-H conversion; stronger effect = higher value; factor 1 = untreated enzyme, 0 = blocked; activation factor at 5 µM; hit rate 1.4% among 96,000;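 active means activation factor of 2 or more for CYP2C9 at a 5 µM dose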
Large screens that a line does not name were inactive.

COc1ccccc1N1CCN(C(=O)c2ccc(CS(=O)(=O)c3ccccc3OC)o2)CC1	CYP2C9 inhib 79
C/C(N)=C(/C#N)C(=O)CSc1nnc(-c2ccc3c(c2)OCO3)o1	none
O=C(c1cccn2c(=O)c3cc(Br)ccc3nc12)N1CCN(c2ccccn2)CC1	CYP2C9 inhib 59
COc1ccc(-n2nnnc2SCC(=O)Nc2ccc3c(c2)OCCO3)c(OC)c1	none
COc1ccc(NC(=O)CN2C(=O)CC(C)(C)S(=O)(=O)c3ccccc32)cc1	none
Cc1cc(C(=O)Nc2ccc3c(c2)OCCO3)co1	none
CCNc1nc(NC(C)C)nc(N(C#N)CCOc2ccc(Cl)cc2Cl)n1	CYP2C19 inh 77
c1ccc2c(CSCCc3ccncc3)cccc2c1	CYP2C19 inh 97.0, CYP2C9 inhib 93.7
Cc1csc(/C(=N\O)c2csc(C)n2)n1	none
Cc1ccc(S(=O)(=O)C(C)C(=O)c2ccc3c(c2)OCCO3)cc1 (stereo not drawn)	CYP2C19 inh 87.4
Cn1nc(C(F)(F)F)c(C(=O)Nc2ccc(F)cc2F)c1Sc1cccc(C(F)(F)F)c1	CYP2C19 inh 87, CYP2C9 inhib 60
COc1ccc(/C=C2\CCc3ccccc3C2=O)cc1Cn1cccn1	CYP2C19 inh 78
O=C1c2ccccc2C(=O)c2c(NCc3cccnc3)cccc21	CYP2C19 inh 99, CYP2C9 inhib 79
O=C(Nc1ccc2c(c1)OCO2)c1cnn2cccnc12	none
O=C(N/N=C\c1ccc(Sc2ccccn2)o1)c1cccc(F)c1	CYP2C19 inh 59.3, CYP2C9 inhib 59.5
COc1ccc(CSC(=N)N)cc1[N+](=O)[O-]	CYP2C19 inh 51, CYP2C9 inhib 62
O=C(CSc1nncn1-c1ccccc1)Nc1cc(Cl)cc(Cl)c1	none
CCCn1cc(SCC(=O)Nc2ccc3c(c2)OCO3)c2ccccc21	CYP2C19 inh 74, CYP2C9 inhib 77
CCOC(=O)N1CCC(c2nc3ccccc3[nH]2)CC1	none
CC(C)(C)c1ccc(S(=O)(=O)NCC(=O)Nc2ccc(-c3nc4ccccc4s3)cc2)cc1	none
COc1ccc(Cl)cc1NC(=O)CS(=O)(=O)c1cccc2nsnc12	none
O=C(O)c1ccc(CN2CCCCC2)o1	none
COC(=O)c1sc(N)c(C(=O)OC)c1CSc1nnc(-c2ccccc2Cl)n1C	CYP2C19 inh 100, CYP2C9 inhib 97
CCN1CCN(c2ncnc3c2sc2nc(N4CCOCC4)c4c(c23)CCC4)CC1	CYP2C19 inh 72.8, CYP2C9 inhib 54.3
COc1ccc(S(N)(=O)=O)cc1C(=O)NCC1(N2CCCCC2)CCCCC1	none
COc1ccc(NC(=O)c2cccc(Cn3cc(Br)cn3)c2)cn1	CYP2C19 inh 71.3, CYP2C9 inhib 77.9
CC(=O)c1ccc(NC2OC(C)C(O)C(O)C2O)cc1 (stereo not drawn)	none
C=CCn1c(COc2ccc(Cl)cc2)nnc1SCC(=O)N/N=C/c1ccccc1	none
CCC(CO)Nc1ncnc2c1cnn2-c1ccc(OC)cc1 (stereo not drawn)	none
CC12CCC(C(=O)Nc3cccc4ccccc34)(C1Br)C2(C)C (stereo not drawn)	none
Cc1oc(-c2ccccc2F)nc1CN1CCC(C(=O)NC2CCCCCCC2)CC1	none
Cc1cc(NC(=O)c2ccc3c(c2)C(=O)N(Cc2cccnc2)C3=O)no1	none
O=C(COc1cc(Cl)c(Cl)cc1Cl)Nc1ccncc1	CYP2C19 inh 99, CYP2C9 inhib 100
Cc1ccc(OCc2ccc(C(=O)Nc3nc4ccccc4n3Cc3ccccc3)o2)c([N+](=O)[O-])c1	CYP2C9 inhib 63
CCn1c(CC(=O)Nc2ccc(C)c(Cl)c2)nnc1SCC(=O)Nc1nc(C)cs1	CYP2C9 inhib 63
Clc1ccc(OCCN2CCN(c3ncnc4sccc34)CC2)cc1	CYP2C19 inh 84, CYP2C9 inhib 56
Cc1ccc(NC(=O)CSC2=Nc3ccccc3C3CC=NN23)c(C)c1 (stereo not drawn)	CYP2C19 inh 93
CCc1cc(=O)oc2cc(C)cc(OC(=O)c3ccco3)c12	CYP2C19 inh 66
Cc1csc(=N)n1CC(=O)N1CCc2ccccc21	none
O=C(c1cccs1)c1cn(CC(=O)N2CCc3ccccc3C2)c2ccccc12	CYP2C19 inh 84, CYP2C9 inhib 91
